This note sets out measurements from PubChem BioAssay (EPA / NIEHS).

The AC50 is the midpoint of the concentration-response curve, whichever way the signal moves.

Activity calls are given as the source filed them. Rule for the calls: active = hit-call score of the fitted dose curve at least 0.9, where 1 is the maximum; inactive = score below 0.9.

The nature of assay [1]: BSK_CASM3C_SRB: Viability Assessment in the BioMAP Diversity Plus: CASM3C Assay (AID 2283050).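 Note: total protein by SRB staining as cytotoxicity measure in parallel cultures; cells exposed to compound for 24 h.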 Particulars: primary human coronary artery smooth muscle cells.
Read-out in assay [2]: Thrombomodulin, THBD (gene 7056)
The experiment in a line: BSK_CASM3C_Thrombomodulin: BioMAP Diversity Plus: CASM3C Assay for Thrombomodulin Biomarker Activity (AID 2283051).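 Note: thrombomodulin protein level measured by ELISA 24 h after dosing.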 As to conditions: primary human coronary artery smooth muscle cells; actives raise or lower the signal.

Read-out in assay [3]: Tissue Factor, F3 (gene 2152)
The experiment in a line: BSK_CASM3C_TissueFactor: BioMAP Diversity Plus: CASM3C Assay for Tissue Factor Biomarker Activity (AID 2283052).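 Note: cell surface tissue factor protein level read by ELISA.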 Particulars: primary human coronary artery smooth muscle cells; actives raise or lower the signal.

Read-out in assay [4]: Interferon-gamma inducible Protein 10 (IP10), CXCL10 (gene 3627)
The assay can be described thus: BSK_hDFCGF_IP10: BioMAP Diversity Plus: hDFCGF Assay for Interferon-gamma inducible Protein 10 (IP10) Biomarker Activity (AID 2283053). As to conditions: primary human foreskin fibroblasts; actives raise or lower the signal. Summed up: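 Primary foreskin fibroblasts, human; 24 h compound exposure; IP-10 by ELISA; bidirectional fit vs DMSO.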

Read-out in assay [5]: Urokinase-type plasminogen activator receptor (uPAR), PLAUR (gene 5329)
The experiment in a line: BSK_CASM3C_uPAR: BioMAP Diversity Plus: CASM3C Assay for Urokinase-type plasminogen activator receptor (uPAR) Biomarker Activity (AID 2283054).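 Note: cell-surface uPAR protein level quantified by ELISA.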 As to conditions: primary human coronary artery smooth muscle cells; actives raise or lower the signal.

Read-out in assay [6]: Vascular cell adhesion molecule 1 (VCAM1), VCAM1 (gene 7412)
The experiment in a line: BSK_CASM3C_VCAM1: BioMAP Diversity Plus: CASM3C Assay for Vascular cell adhesion molecule 1 (VCAM1) Biomarker Activity (AID 2283055).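 Note: VCAM-1 protein level quantified by ELISA on the cells.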 As to conditions: primary human coronary artery smooth muscle cells; actives raise or lower the signal.

Read-out in assay [7]: Collagen III, COL3A1 (gene 1281)
The experiment in a line: BSK_hDFCGF_CollagenIII: BioMAP Diversity Plus: hDFCGF Assay for Collagen III Biomarker Activity (AID 2283056). As to conditions: primary human foreskin fibroblasts; actives raise or lower the signal. The essentials:
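Human foreskin primary fibroblasts were exposed to test chemicals for 24 h, after which collagen III was quantified by ELISA. Activity was fitted bidirectionally against DMSO as negative control and baseline.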

Read-out in assay [8]: Epidermal growth factor receptor (EGFR), EGFR (gene 1956)
The assay can be described thus: BSK_hDFCGF_EGFR: BioMAP Diversity Plus: hDFCGF Assay for Epidermal growth factor receptor (EGFR) Biomarker Activity (AID 2283057). Particulars: primary human foreskin fibroblasts; actives raise or lower the signal. Summed up: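 hDFCGF system, primary human foreskin fibroblasts; compound 24 h; EGFR measured by ELISA; DMSO = negative control/baseline; bidirectional fitting.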

Read-out in assay [9]: Interleukin-8 (IL8), CXCL8 (gene 3576)
The experiment in a line: BSK_hDFCGF_IL8: BioMAP Diversity Plus: hDFCGF Assay for Interleukin-8 (IL8) Biomarker Activity (AID 2283058). As to conditions: primary human foreskin fibroblasts; actives raise or lower the signal. Summed up: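 hDFCGF human dermal fibroblasts; 24 h chemical exposure; IL-8 by ELISA; bidirectional curve fit vs DMSO baseline; gain or loss of signal scored.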

A short description of assay [10]: BSK_hDFCGF_Proliferation: Cell Proliferation Assessment in the BioMAP Diversity Plus: hDFCGF Assay (AID 2283059).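 Note: curves fitted for both rise and fall of signal versus DMSO baseline.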 Particulars: primary human foreskin fibroblasts. The essentials:
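Primary human foreskin fibroblasts, sub-confluent; […]; 10% TCA fix, 0.1% SRB stain, A560 total protein. Gain/loss fitted bidirectionally vs DMSO control.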

For the compound `C[C@]12CC[C@H]3C(=CCc4cc(O)ccc43)[C@@H]1CCC2=O`, the result in [1], in assay [2], in assay [3], in assay [4], in assay [5] and in assay [6] was inactive. Further, the outcome in [7], in assay [8], in assay [9] and in assay [10] was inactive.
Turning to `O=C(F)C1(F)C(F)(F)C(F)(F)C(F)(F)C(F)(F)C1(F)F`, the outcome in [1], in assay [2], in [3], in assay [4], in [5] and in [6] was inactive. Further, the outcome in assay [7], in [8], in [9] and in assay [10] was inactive.
As to `Cc1cc(C)c(O)c(C(C)(C)C)c1`, the AC50 in assay [1] is 27.2 µM (active); in assay [3], 27.4 µM (active); in assay [4], 35.9 µM (active); in assay [5], 31.2 µM (active); in assay [6] it was 29.5 µM (active); in [7], 20 µM (active). Further, the AC50 in assay [10] was 18.8 µM (active). The outcome in [2], in assay [8] and in [9] was inactive.
In the case of `NCC(F)(F)C(F)(F)C(F)(F)C(F)(F)C(F)(F)C(F)(F)C(F)(F)C(F)(F)F`, the outcome in assay [1], in assay [2], in assay [3], in assay [4], in assay [5] and in assay [6] was inactive. Moreover, the result in assay [7], in assay [8] and in assay [9] was inactive.
With `NC(O)(C(F)(F)F)C(F)(F)F`, the outcome in assay [1], in [2], in assay [3], in assay [4], in [5] and in assay [6] was inactive. Besides, the outcome in assay [7], in assay [8], in assay [9] and in [10] was inactive.
With `Cc1cnccn1`, the result in [1], in assay [2], in assay [3], in [4], in assay [5] and in assay [6] was inactive. For the same compound, the result in assay [7], in assay [8], in [9] and in assay [10] was inactive.
As for `OCC(O)CC(F)(F)C(F)(F)C(F)(F)C(F)(F)C(F)(F)C(F)(F)C(F)(F)C(F)(F)F` (stereo not drawn), the outcome in assay [1], in [2], in assay [3], in assay [4], in [5] and in assay [6] was inactive. Also, the result in assay [7], in [8] and in [9] was inactive.
Turning to `NC(=O)C(F)(F)C(F)(F)C(F)(F)C(F)F`, the outcome in assay [1], in [2], in [3], in assay [4], in assay [5] and in [6] was inactive. The result in [7], in assay [8] and in [9] was inactive.
Turning to `O=S(=O)(O)CCC(F)(F)C(F)(F)C(F)(F)C(F)(F)C(F)(F)C(F)(F)C(F)(F)C(F)(F)F`, the outcome in assay [1], in assay [2], in [3], in assay [4], in [5] and in assay [6] was inactive. In addition, the result in assay [7], in assay [8] and in assay [9] was inactive.
On to `O=C(O)C(F)(F)C(F)(F)C(F)(F)OC(F)(C(F)(F)F)C(F)(F)F`, for which the outcome in [1], in [2], in assay [3], in assay [4], in assay [5] and in [6] was inactive. Also, the result in assay [7], in [8], in assay [9] and in [10] was inactive.
For `CN(C(=O)C(F)(F)C(F)(F)C(F)(F)F)[Si](C)(C)C`, the outcome in assay [1], in assay [2], in assay [3], in assay [4], in [5] and in assay [6] was inactive. Besides, the result in [7], in [8] and in [9] was inactive.
In the case of `O=S(=O)(Cl)C(F)(F)C(F)(F)C(F)(F)C(F)(F)C(F)(F)C(F)(F)C(F)(F)C(F)(F)F`, the result in assay [1], in assay [2], in assay [3], in assay [4], in assay [5] and in assay [6] was inactive. The result in assay [7], in assay [8] and in assay [9] was inactive.
For `CCN(CC)c1ccc(C=O)c(O)c1`, the outcome in assay [1], in assay [2], in assay [3], in [4], in assay [5] and in assay [6] was inactive. The outcome in assay [7], in [8] and in [9] was inactive. In addition, in [10], the AC50 is 30.4 µM (active).
As to `O=C=NCc1cccc(CN=C=O)c1`, the result in assay [1], in assay [2], in assay [3], in assay [4], in [5] and in [6] was inactive. In addition, the outcome in [7], in assay [8], in [9] and in [10] was inactive.
For `NC(=O)C(F)(F)C(F)(F)C(F)(F)C(F)(F)C(F)(F)C(F)(F)C(F)(F)F`, the result in assay [1], in assay [2], in [3], in [4], in assay [5] and in assay [6] was inactive. Also, the outcome in assay [7], in assay [8] and in [9] was inactive.
For `CCOC(=O)CC(=O)C(F)(F)C(F)(F)F`, the outcome in [1], in assay [2], in assay [3], in assay [4], in assay [5] and in [6] was inactive. In addition, the result in [7], in assay [8], in assay [9] and in assay [10] was inactive.
Take `CCN(CC)c1ccc2c(c1)Oc1cc(N(CC)CC)ccc1C21OC(=O)c2ccccc21`: the result in assay [1], in [2], in assay [3], in assay [4], in [5] and in assay [8] was inactive. The result in assay [9] was inactive. Moreover, the AC50 in assay [6] was 1.98 µM (active); in assay [7], 10 µM (active); in assay [10], 10.5 µM (active).
